Screening data as filed in PubChem BioAssay.
A selection: hits, their analogues and other compounds. The true share with any hit is near 5.9%.
ATXN2 expr inh – Primary qHTS for Inhibitors of ATXN expression; HEK-293 ATXN2-luciferase reporter, luminescence, 24 h; Potency, µM (highest dose often 57 µM), for inactives: top-dose activity change, negative = inhibition, usual class: inhibitors; hit rate 0.72% among 360,000; AID 1745845, 2022; note: % is set by controls: 0 for no effect and ±100 for the full control effect; nearly all actives have a fitted effect of over 55% in size
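ATXN2-luciferase reporter cells (luciferase flanked by upstream and downstream ATXN2 gene portions) were treated 24 h at 37 °C with compounds at up to 57 uM. SteadyGlo luminescence gave expression; GF-AFC fluorescence gave viability.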
KB-V1 cytotox – qHTS assay for MDR1-selective chemotherapeutics: Primary screen using the drug-selected MDR subline cells KB-V1. KB-V1 MDR cells viability, CellTiter-Glo, 72 h. Potency, µM (doses to about 46.1 µM), most hits filed as cytotoxic. hit rate 3.4% among 400,000; note: % is set by controls: 0 for no effect and ±100 for the full control effect; nearly all actives have a fitted effect of over 60% in size
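Drug-selected KB-V1 cells, grown in DMEM lacking phenol red with 10% FBS, receive compound titrations; after three days at 37 degrees C, surviving cell ATP is quantified by CellTiter-Glo luminescence and responses normalized and curve-fitted.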
S2 tox – Viability Counterscreen for Primary qHTS for Inhibitors of ATXN expression; S2 cells (HEK-293 line with an ATXN2-luciferase reporter) viability, CellTiter-Fluor protease fluorescence, 24 h; Potency, µM (series often up to 56.7 µM), hits mostly cytotoxic; hit rate 0.49% among 400,000; AID 651635, 2014; note: nearly all actives have a fitted effect of over 40% in size
TGFb inhibitor – qHTS for Inhibitors of TGF-b | HepG2 CAGA-GFP TGF-b/SMAD3 reporter, GFP fluorescence, 18 h; TGF-beta stimulated, 500 pg/mL final | Potency, µM (series often up to 46.1 µM), for the others: at the highest dose activity, negative = inhibition, most hits filed as inhibitors | hit rate 1.2% among 410,000 | AID 588855, 2011; note: % is set by controls: 0 for no effect and ±100 for the full control effect; nearly all actives have a fitted effect of over 65% in size
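First, reporter cells (HEPG2 CAGA-GFP) rested 2 h at 37 degrees C. Next, compounds were pinned in and TGF-beta added to 500 pg/mL final. After 18 h, GFP was imaged per cell and summed per well.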
KB-3-1 tox – qHTS assay for MDR1-selective chemotherapeutics: Primary screen using the parental adenocarcinoma cell KB-3-1 | Potency, µM (doses to about 46.1 µM), most hits filed as cytotoxic | AID 1347075, 2019 | KB-3-1 viability, CellTiter-Glo ATP luminescence, 72 h | hit rate 1.4% among 400,000; note: % is set by controls: 0 for no effect and ±100 for the full control effect; nearly all actives have a fitted effect of over 60% in size
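Cytotoxicity in the drug-sensitive parental line KB-3-1 was scored as loss of CellTiter-Glo luminescence following 72 h incubation with compound. Values come from curve fitting of normalized concentration-response data.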
HepG2 viability – qHTS for Inhibitors of TGF-b: Cytotox Counterscreen. hit rate 0.76% among 410,000. Potency, µM (top dose mostly 46.1 µM), inactives show top-dose activity change, negative = cytotoxicity, most hits filed as cytotoxic. HepG2 CAGA-GFP viability, ATP luminescence, 18 h
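CellTiter-Glo luminescence gave cytotoxicity after 18 hours at 37 degrees C. The cells were HepG2 CAGA-GFP in 1% FBS DMEM, stimulated with 500 pg/mL TGF-beta after compound addition. %Activity was normalised to no-cell wells (complete cell-killing) and DMSO (no toxicity), and curves were fitted and classified.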
Active calls of the source: *; i = inactive; ? = inconclusive; . = no result given. Calls come from the whole dose curve; as a rule, active = well fitted curve in the direction sought with a large enough effect; inconclusive = small, poorly fitted or top-dose-only effect, or another doubt; inactive = no such curve, though single readings can be large; an effect the other way counts as inactive or inconclusive. Potency is the fitted concentration of half-maximal effect.

SMILES	ATXN2 expr inh	KB-V1 cytotox	S2 tox	TGFb inhibitor	KB-3-1 tox	HepG2 viability
Cc1ccc2c(c1)-c1c(ssc1=S)C(C)(C)N2C(=O)c1ccco1	?	i	i	?	i	-15%
COc1cccc(C(=O)Nc2ccc(N3CCN(C(=O)c4cccs4)CC3)cc2)c1	-35%	2.3µM*	i	?	5.2µM*	-19%
O=C(N[C@H]1CCC(=O)N([C@H](CSc2ccc(Br)cc2)Cc2ccccc2)CC1)OCc1ccccc1	2%	i	i	?	?	-1%
CC(=O)Nc1ccc(Nc2cc(C)nc3c(-c4ccccc4)c(C)nn23)cc1	-4%	i	i	0%	i	-6%
CC(Sc1ncnc2sccc12)C(=O)Nc1ccc(S(=O)(=O)N2CCOCC2)cc1 (stereo not drawn)	8%	23µM*	i	-4%	i	-6%
Cc1cc(=O)[nH]c2ccc([N+](=O)[O-])cc12	.	i	.	-13%	i	6%
COc1ccc(-c2cnc(C)o2)cc1S(=O)(=O)Nc1ccc(C)c(N(C)C)c1	5%	i	i	-5%	i	-7%
O=C(O)c1cccc(COc2ccc3c(c2)CCC3)c1	?	i	i	-1%	i	-13%
O=c1oc2c(CN3CCOCC3)c(O)ccc2cc1-c1ccc(Cl)cc1	.	.	.	?	.	-10%
COc1ccccc1N1CCN(Cc2cccc(OC)c2OC)CC1	.	i	.	12%	i	-30%
COc1ccccc1CNc1nc(NCc2ccc3occc3c2)c2sccc2n1	?	i	?	?	i	11µM*
CCC(C)/C(C)=N/NC(=O)c1ccc(CSc2nc3ccccc3s2)cc1 (stereo not drawn)	-9%	23µM*	i	5%	?	-27%
Cc1oc(-c2ccc(Cl)cc2)nc1CN1CCC(C(=O)NCCCN2CCCC2=O)CC1	-9%	i	i	-6%	i	-29%
COc1cc2nc3n(c(=O)c2cc1OC)-c1cc2ccccc2cc1C(=O)NC3CC(C)C (stereo not drawn)	?	?	?	?	18µM*	4%
Cc1c(N2C(=O)/C(=C/c3ccccc3)SC2=S)c(=O)n(-c2ccccc2)n1C	2%	i	i	7%	i	-28%
COc1ccc(NC(=O)C#Cc2ccccc2)cc1OC	2%	?	i	-28%	18µM*	2%
CC1=C(C(=O)N2CCOCC2)CC(CC(=O)NC(c2ccccc2)c2ccccc2)C(=O)N1CCC1=CCCCC1 (stereo not drawn)	-11%	10µM*	i	-3%	i	0%
O=C(NNC(=O)c1ccc(Cl)c([N+](=O)[O-])c1)c1ccncc1	-29%	i	i	-14%	i	23%
C(=C/c1ccnc2nc(SC/C=C/c3ccccc3)nn12)/c1ccccc1	-13%	16µM*	i	-1%	i	-15%
CCC1CCc2nc3sc(C(=O)Nc4ccc(F)c(Cl)c4)c(N)c3cc2C1 (stereo not drawn)	-5%	i	i	5%	i	2%
CC(C)N1CC(O)=C(c2nc3ccccc3c(=O)[nH]2)C1=N	-12%	i	i	-18%	?	-3%
Cc1cc(=O)oc2cc(OCC(=O)N3c4ccccc4CC3C)ccc12 (stereo not drawn)	7%	2.6µM*	?	8%	2.9µM*	-16%
CC(C)CNC(=O)c1cccc(NC(=O)c2ccco2)c1	5%	i	i	-8%	i	5%
COc1ccc(-c2c(C3C4C=CCC(C)C4C(=O)N3Cc3ccccc3)ccc3ccccc23)cc1OC (stereo not drawn)	.	.	.	?	.	-18%
CN(C)S(=O)(=O)N1CCC(Oc2ccc(C(=O)N3CCCCCCC3)cc2)CC1	30%	10µM*	i	-1%	?	-22%
SMILES	ATXN2 expr inh	KB-V1 cytotox	S2 tox	TGFb inhibitor	KB-3-1 tox	HepG2 viability
COc1ccc(-c2ccc3[nH]c4c(c3c2)CCN2C(=O)[C@@H]([C@H](C)O)[C@@H](N(C)C(=O)Nc3ccc(F)cc3)C[C@@H]42)cc1	?	16µM*	?	?	i	-64%
O=C(Nc1ccccc1N1CCCCC1)c1cccc([N+](=O)[O-])c1	.	?	i	-10%	i	0%
C=CCn1cc(CN2CCC(C(=O)Nc3cccc(-c4cccc(Cl)c4)c3)CC2)c(C)n1	.	i	?	?	i	16µM*
Cc1nc2cc(NC(=O)[C@@H]3C[C@@H](Sc4ccccn4)CN3Cc3ccccc3)ccc2s1	.	.	i	.	.	.
COc1ccc(CCNC(=O)C2CCN(Cc3nc(-c4ccccc4F)oc3C)CC2)cc1OC	-2%	16µM*	i	23%	i	-21%
CC(C)CCn1c(/C=C/c2ccccc2)nc2ccccc21	-9%	i	?	?	i	10µM*
COc1cccc(/C=N/NC(=O)C(=O)Nc2ccccc2OC(F)(F)C(F)F)c1O	10µM*	?	?	-10%	9.2µM*	-2%
CCOc1ccc2noc3c2c1C(=O)c1ccccc1-3	5%	?	i	?	i	-64%
COc1nn(-c2ccccc2)c(=O)c(Cl)c1Cl	?	i	?	14µM*	?	14µM*
Fc1ccc2c(c1)c1n[nH]c(=S)nc1n2CCc1ccccc1	8%	i	i	-2%	?	5%
COc1ccc(-c2nc3cc(C)ccc3cc2CN(C(=O)c2cc(C)nn2C)C2CC2)cc1OC	.	.	i	.	.	.
S=C(NCc1cccs1)Nc1ccccc1Cl	8%	26µM*	i	-17%	i	-3%
Cc1cccc(N(C(=O)c2snc(C(N)=O)c2N)C(C(=O)NCc2ccccc2)c2ccncc2)c1 (stereo not drawn)	?	i	?	?	18µM*	-68%
CCNC(=S)NNC(=O)c1csc(C(C)C)c1	41%	21µM*	?	-12%	?	-2%
Cc1ccc(S(=O)(=O)c2c(N)n(CCC(C)C)c3nc4ccccc4nc23)cc1	?	13µM*	?	?	?	-66%
O=C(NNc1nc(-c2ccccc2)cs1)c1ccccc1	-32%	16µM*	i	-38%	?	-30%
